The source of these data is PubChem BioAssay (EPA / NIEHS).

Molecules are shown by their SMILES. Inconclusive results are not listed. The source made the active and inactive calls. The calls were made as follows: active = hit-call score of the fitted dose curve at least 0.9, where 1 is the maximum; inconclusive = response in the unintended direction; inactive = score below 0.9.

Sequence of Adenosine receptor A1 (Bos taurus) (P28190 whole entry, looked up): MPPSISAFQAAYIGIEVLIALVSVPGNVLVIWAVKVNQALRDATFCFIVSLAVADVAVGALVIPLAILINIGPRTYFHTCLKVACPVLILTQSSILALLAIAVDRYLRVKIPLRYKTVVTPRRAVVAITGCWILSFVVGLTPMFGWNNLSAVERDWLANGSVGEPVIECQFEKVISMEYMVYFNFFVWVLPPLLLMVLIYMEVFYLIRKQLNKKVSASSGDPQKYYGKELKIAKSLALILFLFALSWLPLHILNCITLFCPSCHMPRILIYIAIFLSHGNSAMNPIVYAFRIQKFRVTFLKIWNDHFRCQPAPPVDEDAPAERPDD
Sequence of guinea pig Leukotriene D4 Receptor (LTD4), CYSLTR1 (gene 100135514) (Q2NNR5 whole entry, looked up): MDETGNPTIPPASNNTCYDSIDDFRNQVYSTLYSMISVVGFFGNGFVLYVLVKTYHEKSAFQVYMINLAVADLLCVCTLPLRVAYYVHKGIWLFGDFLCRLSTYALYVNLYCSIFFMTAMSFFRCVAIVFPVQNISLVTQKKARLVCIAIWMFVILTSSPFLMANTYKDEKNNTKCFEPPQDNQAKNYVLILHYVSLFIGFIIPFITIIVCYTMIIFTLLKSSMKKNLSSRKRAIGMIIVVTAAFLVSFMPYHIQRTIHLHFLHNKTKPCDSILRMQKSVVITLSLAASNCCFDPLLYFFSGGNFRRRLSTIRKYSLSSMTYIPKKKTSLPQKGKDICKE
Sequence of rat Monoamine Oxidase, MAO-B, Peripheral (MAOBP), Maob (gene 25750) (P19643 whole entry, looked up): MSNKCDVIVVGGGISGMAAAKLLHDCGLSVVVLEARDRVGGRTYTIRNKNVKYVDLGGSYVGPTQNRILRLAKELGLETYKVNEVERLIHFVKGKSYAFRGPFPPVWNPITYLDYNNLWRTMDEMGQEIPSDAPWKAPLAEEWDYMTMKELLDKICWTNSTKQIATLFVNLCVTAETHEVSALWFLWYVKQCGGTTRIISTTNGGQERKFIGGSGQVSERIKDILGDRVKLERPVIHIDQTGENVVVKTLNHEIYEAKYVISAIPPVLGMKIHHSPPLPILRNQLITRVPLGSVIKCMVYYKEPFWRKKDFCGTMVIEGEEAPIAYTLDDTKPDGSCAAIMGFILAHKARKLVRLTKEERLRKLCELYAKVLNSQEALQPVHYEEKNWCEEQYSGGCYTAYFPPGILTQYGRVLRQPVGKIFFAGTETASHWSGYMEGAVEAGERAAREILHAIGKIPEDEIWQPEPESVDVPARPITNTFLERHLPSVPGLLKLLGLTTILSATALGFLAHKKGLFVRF

One experiment concerns the target rat Monoamine Oxidase, MAO-B, Peripheral (MAOBP), Maob (gene 25750) (UniProt P19643). In words: NVS_ENZ_rMAOBP: NovaScreen (NVS) Enzymatic Assay for rat Monoamine Oxidase, MAO-B, Peripheral (MAOBP) (AID 2283242).
For the compound `CC(C1CC1)C(O)(Cn1cncn1)c1ccc(Cl)cc1` (stereo not given), the call was inactive. As usually defined, the AC50 is the midpoint of the concentration-response curve, whichever way the signal moves. Consider `CCC(=O)Nc1ccc(Cl)c(Cl)c1`, for which the half-maximal activity concentration (AC50) was 25 µM (active).

As to `O=c1ccc(=O)[nH][nH]1`, the compound was classed as inactive.

In the case of `Nc1nc(N)nc(NC2CC2)n1`, the result was inactive.

As to `Nc1c(Cl)cc([N+](=O)[O-])cc1Cl`, the half-maximal activity concentration (AC50) was 39.8 µM (active).

`FC(F)C(F)(F)OCC(Cn1cncn1)c1ccc(Cl)cc1Cl` (stereo not given): the call was inactive. Turning to `S=C1NCCN1`, the outcome was inactive. Regarding `CSc1nnc(C(C)(C)C)c(=O)n1N`, the call was inactive. On the same count and under the same terms, for `Cc1nn(-c2cc(NS(C)(=O)=O)c(Cl)cc2Cl)c(=O)n1C(F)F` the value was “inactive”.

In the next experiment the test system is rat Monoamine Oxidase, MAO-A, Central (MAOAC), gene 29253. In words: NVS_ENZ_rMAOAC: NovaScreen (NVS) Enzymatic Assay for rat Monoamine Oxidase, MAO-A, Central (MAOAC) (AID 2283243).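 Also: potency refers to inhibition seen as signal drop below DMSO baseline.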 The procedure, abridged:
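Rat brain tissue extract served as the cell-free enzyme source; activity was measured by radiometric scintillation counting 1.5 hours after compound addition. Loss of signal relative to DMSO baseline indicated inhibition; primary screen at 25 uM in duplicate.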
For the compound `CCc1cccc(C)c1N(C(=O)CCl)C(C)COC` (stereo not given), the compound was called inactive. Take `CCC(=O)Nc1ccc(Cl)c(Cl)c1`: the AC50 was 15.3 µM (active). Still for that read-out and setting: for `CN(C)C(=O)Nc1cccc(C(F)(F)F)c1` the value was 29.7 µM (active). Take `CC[C@H](C)[C@H]1O[C@]2(C=C[C@@H]1C)C[C@@H]1C[C@@H](C/C=C(\C)[C@@H](O[C@H]3C[C@H](OC)[C@@H](O[C@H]4C[C@H](OC)[C@@H](NC)[C@H](C)O4)[C@H](C)O3)[C@@H](C)/C=C/C=C3\CO[C@@H]4[C@H](O)C(C)=C[C@@H](C(=O)O1)[C@]34O)O2`: the call was inactive. On the same count and under the same terms, the result for `CC1(C(=O)Nc2ccc(O)c(Cl)c2Cl)CCCCC1` reads “inactive”. With `Nc1c(Cl)cc([N+](=O)[O-])cc1Cl`, the AC50 was 15.6 µM (active). The same measure, in the same setting: the result for `C[Si](Cn1cncn1)(c1ccc(F)cc1)c1ccc(F)cc1` reads 34 µM (active); that for `CC(=NC#N)N(C)Cc1ccc(Cl)nc1`, 13.3 µM (active).

The next experiment concerns the target Adenosine receptor A1 (Bos taurus) (UniProt P28190). In words: NVS_GPCR_bAdoR_NonSelective: NovaScreen (NVS) G Protein-Coupled Receptor Assay for bovine Adenosine Receptor (AdoR), Non-selective Binding (AID 2283244). The procedure, abridged: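 Bovine striatal membranes, radioligand displacement binding, 1 h after dosing, filter-based scintillation counting. Screened in duplicate at 25 uM, then concentration-response up to 50 uM; loss of specific binding relative to DMSO.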
With `COP(=O)(OC)OC(Br)C(Cl)(Cl)Br` (stereo not given), the half-maximal activity concentration (AC50) is 25 µM (active).

For `CCOC(=O)CC(SP(=O)(OC)OC)C(=O)OCC` (stereo not given), the compound was called inactive. Turning to `CCNc1nc(Cl)nc(NC(C)(C)C#N)n1`, the AC50 is 13.3 µM (active). On the same count and under the same terms, the result for `CSc1nc(NC(C)C)nc(NC(C)C)n1` reads 5.37 µM (active); that for `Cc1cc(C2CC2)nc(Nc2ccccc2)n1`, 25 µM (active).

The target in the next experiment is guinea pig Leukotriene D4 Receptor (LTD4), CYSLTR1 (gene 100135514) (UniProt Q2NNR5). The experiment can be described thus: NVS_GPCR_gLTD4: NovaScreen (NVS) G Protein-Coupled Receptor Assay for guinea pig Leukotriene D4 Receptor (LTD4) (AID 2283248). How it is done:
NVS_GPCR_gLTD4 is a biochemical, single-readout assay that uses extracted gene-proteins from Guinea pig lung membranes in a tissue-based cell-free assay. Measurements were taken 1 hour after chemical dosing in a 48-well plate.NVS_GPCR_gLTD4 is one of one assay component(s) measured or calculated from the NVS_GPCR_gLTD4 assay. It is designed to make measurements of radioligand binding, a form of binding reporter, as detected with scintillation counting signals by Filter-based radiodetection technology.Data from the assay component NVS_GPCR_gLTD4 was analyzed into 1 assay endpoint. This assay endpoint, NVS_GPCR_gLTD4, was analyzed in the positive analysis fitting direction relative to DMSO as the negative control and baseline of activity. Using a type of binding reporter, loss-of-signal activity can be used to understand changes in the binding as they relate to the gene Cysltr1. Furthermore, this assay endpoint can be referred to as a primary readout, because the performed assay has only produced 1 assay endpoint. To generalize the intended target to other relatable targets, this assay endpoint is annotated to the gpcr intended target family, where the subfamily is rhodopsin-like receptor.
Binding assays used specific radioligands (tritiated, iodinated) with non-radioactive competitive displacement ligands in agonist or antagonist protocols (as indicated) and various reference compounds and inhibitors to titrate specific binding to receptors and transporters. Most enzyme assays (CYPs, kinases, phosphatases, proteases, HDACs) used recombinant protein and specific substrates (fluorescence mostly, some colorimetric and radioactive) and inhibitors, followed by a biochemical separation of substrate and product. All assays for the biochemical HTS were initially run in duplicate at a single concentration (10 uM for CYP450 assays and 25 uM for all others). […]
`COP(=O)(OC)OC(Br)C(Cl)(Cl)Br` (stereo not given): the AC50 is 0.00229 µM (active).

For `CCCOCC(=Nc1ccc(Cl)cc1C(F)(F)F)n1ccnc1`, the call was inactive.

Turning to `CCOP(=S)(OCC)Oc1cc(C)nc(C(C)C)n1`, the outcome was inactive.
